Pf growth 96h: P. falciparum growth inhibition at 96 hours | Potency, µM (titrated, usually from 28.7 µM), for the others: at the top dose activity change, negative = inhibition, usual class: inhibitors | AID 504834 | P. falciparum luciferase reporter growth, 96 h | 6.9% of 320,000 active; also: potency is read from the fitted curve at half-maximal effect; % is scaled to controls: 0 for no effect and ±100 for the full control effect
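Two parasite generations (96 h, 37 C, 5% CO2) of compound exposure in infected erythrocytes (0.05% parasitemia, 2% hematocrit). Luciferase-reporter P. falciparum; decreased luminescence indicates inhibited growth, aimed at apicoplast-acting delayed death.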
Pf growth 48h: inhibits P. falciparum growth in the first generation, 48 h. P. falciparum luciferase growth in erythrocytes, 48 h. Potency, µM (doses to about 28.7 µM), inactives show at the highest dose activity change, negative = inhibition, hits mostly inhibitors. 5.9% of 310,000 active. AID 504832; also: potency is read from the fitted curve at half-maximal effect; % is scaled to controls: 0 for no effect and ±100 for the full control effect
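Luminescence readout; reporter = integrated firefly luciferase in P. falciparum. RBC culture at 2% hematocrit, 0.1% parasitemia final, 37 C/5% CO2; decreased signal taken as growth inhibition.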
Sm TGR block: inhibitors of Schistosoma mansoni thioredoxin glutathione reductase | Q962Y6 | purified TGR, DTNB reduction, TNB absorbance 405 nm | Potency, µM (titrated, usually from 114 µM), for inactives: at the highest dose activity change, negative = inhibition, usual class: inhibitors | 3% of 360,000 active; also: potency is read from the fitted curve at half-maximal effect; % is scaled to controls: 0 for no effect and ±100 for the full control effect; nearly all actives have a fitted effect of over 60% in size
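First, TGR (20 nM dispensed) and NADPH were mixed with compound. Second, a 15 min room-temperature incubation followed. Third, further NADPH and then DTNB were added to start the reaction. Finally, TNB absorbance was monitored kinetically.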
Cycloheximide cs: counter-screen for Shiga toxin inhibitors: cycloheximide protein synthesis inhibition; cell reporter, cycloheximide protein synthesis inhibition counterscreen; 12% of 300,000 active; max response, %; in the data active = max response mostly above about 13%, no sharp cut-off; inactive = mostly below about 14%; also: read at 38.3 µM for the half of the compounds with a filed dose; 0% is about no effect
NS1 function inh: influenza NS1 inhibition | Potency, µM (series often up to 46.1 µM), inactives show at the highest dose activity, positive = more growth | 0.4% of 270,000 active | AID 2326; calls by dose curve; also: potency is read from the fitted curve at half-maximal effect; actives are rising curves; nearly all actives have a fitted effect of over 50% in size
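A cell-based growth assay was used: compounds that relieve NS1-induced slow growth of budding yeast raise OD600. Assay medium was yeast nitrogen base with ammonium sulphate and -URA supplement, pH 6.0, with 2% galactose.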
Shiga inhibitor: blocks Shiga toxin action in Vero cells. AID 2315. inhibition, % at 38.7 µM. 9.2% of 290,000 active. Vero cells, Shiga toxin protein synthesis inhibition reporter; in the data active = inhibition mostly above about 28%, no sharp cut-off; inactive = mostly below about 43%; also: 0% is about no effect
* = called active by the depositor; i = inactive; ? = inconclusive; nt = no result shown; + = active, no number; [ ] = dose if it differs, or a comment. Most compounds without a hit are left out; they make up all but 21% or so of the library. Unless noted, calls follow the shape of the dose curve; as a rule, active = well fitted curve in the direction sought with a large enough effect; inconclusive = small, poorly fitted or top-dose-only effect, or another doubt; inactive = no such curve, though single readings can be large; an effect the other way counts as inactive or inconclusive.

SMILES | Pf growth 96h | Pf growth 48h | Sm TGR block | Cycloheximide cs | NS1 function inh | Shiga inhibitor
CCc1ccc(C(=O)CCC(=O)Nc2cccc(S(=O)(=O)N3CCCCC3)c2)cc1 | ? | ? | 1% | nt | nt | nt
Cc1ccc(CNC(=O)CCCN2C(=O)COc3ccc(C)cc32)cc1 | nt | nt | 5% | nt | nt | nt
O=C(N/N=C/c1cn(-c2cccs2)nc1-c1ccccc1)c1ccccc1O | 6.6µM* | ? | -4% | 49* | 23% | 94*
O=C(COC(=O)/C=C/c1ccccc1)NC(=O)NCc1ccccc1 | 21% | 5% | -9% | nt | nt | nt
COc1ccc(N2CCN(C(=S)Nc3ccc(F)cc3)CC2)cc1 | 15µM* | 29% | -3% | -3 | 1% | nt
Clc1ccc(C[n+]2cc(-c3ccccc3)n3c2CCCCC3)c(Cl)c1 | 2.6µM* | 0.74µM* | 7% | -10 | -3% | -5
COCCN(C(=O)CSc1nnc(-c2ccc(Cl)cc2)o1)c1c(N)n(CC(C)C)c(=O)[nH]c1=O | ? | ? | 4% | -2 | -1% | -8
Cc1noc2ncnc(NCc3ccc(Cl)cc3)c12 | nt | nt | -4% | nt | nt | nt
COc1ccc(N(CC2CO2)S(=O)(=O)c2ccccc2)cc1 (stereo not drawn) | -20% | 6% | 40µM* | 10 | 4% | -15
CC(NC(=O)c1ccccc1NC(=O)c1ccco1)C(=O)O (stereo not drawn) | -20% | 165% | -11% | 76* | 5% | 138*
CCC1(CC)Nc2ccccc2C(=O)N1c1ccc(NC(C)=O)cc1 | 77% | 53% | -3% | 12* | -6% | 17
CCCn1cc(S(=O)(=O)c2cc(C)ccc2C)c(=O)c2cc(F)c(N3CCOCC3)cc21 | nt | nt | -6% | nt | nt | nt
N[C@H](COP(=O)(O)O)C(=O)O | -19% | ? | nt | nt | nt | nt
COC(=O)C1=C(C)NC(=S)NC1c1ccc(-c2cccc(Cl)c2)o1 (stereo not drawn) | ? | ? | 8.9µM* | 0 | -4% | 12
Cc1ccc(S(=O)(=O)CNC(=S)c2ccc3ccccc3c2)cc1 | 3% | nt | 3.2µM* | 14 | -15% | 12
O=C(CNC(=O)C(c1ccccc1)c1ccccc1)OCC(=O)c1cccs1 | ? | 18% | -10% | -1 | -7% | -9
N=C(CC(O)COc1ccccc1-c1ccccc1)N1CCCCC1 (stereo not drawn) | nt | nt | nt | -1 | nt | 2
Cc1ccc(Cc2nc3ccccc3nc2SCC(=O)N2CCCc3ccccc32)cc1 | nt | nt | -5% | nt | nt | nt
Cc1ccc(CN(Cc2cc3cc4c(cc3[nH]c2=O)OCCO4)Cc2nnnn2Cc2ccco2)cc1 | ? | nt | 11µM* | 11 | 17% | 6
CC(=O)Nc1cccc(NC(=O)c2ccc([N+](=O)[O-])cc2Cl)c1 | 14% | 19% | -2% | 1 | 28% | 12
CSc1ccccc1C(=O)N1CCc2ccccc2C1 | 32% | 8%[5.75 µM] | 8% | 16* | nt | 46
CC1CC(Nc2ccccc2N)=CC(=O)O1 (stereo not drawn) | nt | 7% | 0% | 28* | 1% | 48*
O=P(O)(CCP(=O)(O)c1ccccc1)c1ccccc1 | nt | nt | nt | nt | -2% | nt
CCOc1ccc(NCc2cccn2-c2nnc(N3CCC(C(=O)NCCCN4CC(C)CC(C)C4)CC3)s2)cc1 (stereo not drawn) | 2% | ? | -14% | 2 | -2% | 32
Cc1ccc(C2(C)NC(=O)N(CC(=O)Nc3nc(-c4ccccn4)cs3)C2=O)cc1 (stereo not drawn) | 3.3µM* | 2.3µM* | -4% | nt | nt | nt
SMILES | Pf growth 96h | Pf growth 48h | Sm TGR block | Cycloheximide cs | NS1 function inh | Shiga inhibitor
CCOC(=O)C1CCN(S(=O)(=O)c2ccc(CNC(=O)c3ccccc3)s2)CC1 | -13% | -8% | -22% | -3 | -9% | -1
CCn1ccc(C(=O)Oc2ccc(C(C)C)cc2)n1 | nt | 15% | 0% | 36* | -28% | 71*
CCC1(CC)Nc2ccccc2C(=O)N1c1ccc(OC)cc1 | 457% | 112% | 16% | 33* | -2% | 36*
CCOC(=O)C1CCCN(CC(=O)c2ccc(F)cc2)C1 (stereo not drawn) | 12% | 8% | 18µM* | -1 | -8% | 4
CC(C)(CO)CNC(=O)c1ccc(OC2CCN(C(=O)C3CC3)CC2)cc1 | 6% | -32% | 2% | -2 | 9% | 16
Cc1ccc2nc(-c3cccc(-c4cccc(Cl)c4)c3)c(NCc3ccccc3)n2c1 | 10µM* | 7.4µM* | 3% | nt | nt | nt
O=C(N/N=C/c1ccccc1O)c1ccncc1 | 12µM* | 9.3µM* | 1% | nt | nt | nt
COc1cccc(/C=C/C(=O)NNC(=O)c2ccco2)c1OC | 309% | 18% | -30% | nt | nt | nt
O=C(O)CSc1nc2ccccc2o1 | -1% | 33% | -4% | 30* | 2% | 78
CCOCCCn1c(=S)[nH]c2cc(C(=O)N3CCN(C4CCCCC4)CC3)ccc2c1=O | 5.2µM* | 1% | -1% | -2 | 0% | -8
CC(=Nc1ccc(C)cc1C)c1sc2ccccc2c1O | 0% | -44% | 48% | 37* | -4% | 119*
CCCCOc1ccc(C(=O)NCC(=O)NCC(c2ccc(F)cc2)N2CCOCC2)cc1 (stereo not drawn) | ? | ? | -7% | nt | nt | nt
COc1ccc(-c2nc(N)nc(N)n2)c(O)c1 | 23% | 44% | ? | nt | nt | nt
C=CCn1c(SCC(=O)Nc2ccc(N3CCOCC3)cc2)nnc1-c1ccncc1 | -16% | -6% | -4% | -6 | 6% | 20
COc1ccc2c3c1O[C@H]1[C@@H](O)C=C[C@H]4C(C2)NCCC341 (stereo partly drawn) | 0.17µM* | -12% | nt | nt | nt | nt
Cc1ccccc1OCCNCC(C)O (stereo not drawn) | 13µM* | 1% | -1% | -1 | 2% | -4
CC(C)(C)C(=O)NCCc1csc2nc(-c3ccc(F)cc3)nn12 | nt | nt | 1% | nt | nt | nt
O=C(CSc1nnc(Cn2c(=O)sc3ccccc32)n1-c1ccccc1)Nc1nccs1 | 4.7µM* | ? | -9% | 9 | -57% | 8
COc1ccc(C(=O)c2ccc([N+](=O)[O-])cc2Cl)cc1 | 27% | -7% | 13µM* | 11 | 8% | 17
CCCCOc1ccc(C2=NNC(=O)CC2)cc1 | 18% | 60% | -16% | 15 | 0% | 40*
COc1ccc(OCc2cc(C(=O)N(C)Cc3nccn3C)no2)c2ccccc12 | ? | -30% | -7% | 7 | -19% | 22
COc1ccc(OC)c(-c2nn(-c3ccccc3)cc2C(=O)NCC(c2ccco2)N2CCCC2)c1 (stereo not drawn) | ? | 9.3µM* | 0% | nt | nt | nt
COc1ccc(N2CC(C(=O)N3CCC(c4nc5ccccc5[nH]4)CC3)CC2=O)cc1 (stereo not drawn) | ? | ? | 2% | nt | nt | nt
CC(C)(C)n1nnnc1CN(Cc1ccc(F)cc1)Cc1ccco1 | ? | ? | -30% | 8 | -13% | -4
Cc1ccc2c(Br)cc(Br)c(O)c2n1 | 6.7µM* | 12µM* | nt | nt | nt | nt
